Results taken from PubChem BioAssay AID2284188 (EPA ToxCast).
The source made the active and inactive calls. Rule for the calls: active = hit-call score of the fitted dose curve at least 0.9, where 1 is the maximum; inactive = score below 0.9.

biological target: Voltage-dependent L-type calcium channel subunit alpha-1C (Rattus norvegicus) (UniProt P22002); experiment: ERF_FR_IC_rCACNA1C_Diltiazem: Eurofins (ERF) Calcium Ion Channel Binding (Diltiazem Site) LeadHunter Assay for rat Cav1.2 (L-type)
Sequence (P22002 whole entry, looked up): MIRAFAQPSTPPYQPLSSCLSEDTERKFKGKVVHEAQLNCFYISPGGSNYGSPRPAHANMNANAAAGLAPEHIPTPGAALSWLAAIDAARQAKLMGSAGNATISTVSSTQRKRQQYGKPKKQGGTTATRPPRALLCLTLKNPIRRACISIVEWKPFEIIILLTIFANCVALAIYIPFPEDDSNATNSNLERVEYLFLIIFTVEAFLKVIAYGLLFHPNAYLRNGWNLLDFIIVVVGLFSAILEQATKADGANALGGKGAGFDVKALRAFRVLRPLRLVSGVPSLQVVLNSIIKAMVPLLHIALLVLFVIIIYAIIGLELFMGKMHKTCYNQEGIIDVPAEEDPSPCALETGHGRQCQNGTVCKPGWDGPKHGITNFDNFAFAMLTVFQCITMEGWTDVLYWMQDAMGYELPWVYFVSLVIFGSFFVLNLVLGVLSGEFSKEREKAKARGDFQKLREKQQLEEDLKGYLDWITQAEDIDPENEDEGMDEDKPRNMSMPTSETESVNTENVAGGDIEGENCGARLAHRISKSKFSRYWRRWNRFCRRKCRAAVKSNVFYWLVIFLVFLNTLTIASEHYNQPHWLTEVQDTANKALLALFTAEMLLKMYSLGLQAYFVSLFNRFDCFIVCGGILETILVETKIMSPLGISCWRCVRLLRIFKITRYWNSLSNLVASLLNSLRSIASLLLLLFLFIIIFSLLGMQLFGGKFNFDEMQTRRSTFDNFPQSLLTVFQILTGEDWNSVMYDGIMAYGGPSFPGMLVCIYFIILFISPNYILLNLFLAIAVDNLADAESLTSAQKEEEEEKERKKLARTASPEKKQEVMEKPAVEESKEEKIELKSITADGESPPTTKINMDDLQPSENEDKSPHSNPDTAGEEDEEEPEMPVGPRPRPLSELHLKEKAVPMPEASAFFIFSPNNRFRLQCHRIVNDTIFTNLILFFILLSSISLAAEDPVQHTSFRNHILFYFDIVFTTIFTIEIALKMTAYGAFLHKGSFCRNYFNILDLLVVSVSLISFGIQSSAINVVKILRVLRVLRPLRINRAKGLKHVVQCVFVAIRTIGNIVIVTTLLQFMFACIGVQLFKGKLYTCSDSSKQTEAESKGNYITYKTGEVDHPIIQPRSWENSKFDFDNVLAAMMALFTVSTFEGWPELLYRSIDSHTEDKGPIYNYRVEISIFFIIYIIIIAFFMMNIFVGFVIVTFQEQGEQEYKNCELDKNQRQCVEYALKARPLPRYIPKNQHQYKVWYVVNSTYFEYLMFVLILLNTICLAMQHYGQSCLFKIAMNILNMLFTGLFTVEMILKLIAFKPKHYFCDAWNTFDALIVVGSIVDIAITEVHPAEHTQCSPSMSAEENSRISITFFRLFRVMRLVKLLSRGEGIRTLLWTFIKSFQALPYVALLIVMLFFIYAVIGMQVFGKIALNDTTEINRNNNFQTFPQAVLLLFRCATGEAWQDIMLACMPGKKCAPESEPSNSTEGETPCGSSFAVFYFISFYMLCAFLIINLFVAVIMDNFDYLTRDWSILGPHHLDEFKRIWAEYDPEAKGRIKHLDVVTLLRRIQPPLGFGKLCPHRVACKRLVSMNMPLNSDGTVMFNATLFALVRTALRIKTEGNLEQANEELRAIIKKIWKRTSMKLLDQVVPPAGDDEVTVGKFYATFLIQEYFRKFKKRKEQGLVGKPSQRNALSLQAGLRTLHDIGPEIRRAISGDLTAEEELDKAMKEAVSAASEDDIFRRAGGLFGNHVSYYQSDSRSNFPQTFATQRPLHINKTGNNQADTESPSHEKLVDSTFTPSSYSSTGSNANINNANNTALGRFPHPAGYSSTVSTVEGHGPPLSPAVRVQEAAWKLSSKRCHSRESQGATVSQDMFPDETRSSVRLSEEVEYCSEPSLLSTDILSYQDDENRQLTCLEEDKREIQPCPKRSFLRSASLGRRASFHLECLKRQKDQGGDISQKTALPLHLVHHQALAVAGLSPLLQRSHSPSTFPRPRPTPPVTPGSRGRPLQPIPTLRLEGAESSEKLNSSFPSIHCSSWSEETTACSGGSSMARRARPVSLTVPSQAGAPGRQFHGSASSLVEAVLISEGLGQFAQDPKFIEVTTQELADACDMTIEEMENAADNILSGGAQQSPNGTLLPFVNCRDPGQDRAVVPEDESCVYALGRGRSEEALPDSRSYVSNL
Experimental: ERF_FR_IC_rCACNA1C_Diltiazem is a biochemical, single-readout assay that uses extracted gene-proteins in a cell-free assay. Measurements were taken 2 hour after chemical dosing in a 96-well plate. See Cav1.2 (L-type) Rat Calcium Ion Channel Binding (Diltiazem Site) Assay, Cerep.ERF_FR_IC_rCACNA1C_Diltiazem is an assay component calculated from the ERF_FR_IC_rCACNA1C_Diltiazem assay. It is designed to measure radioligand binding using a type of binding reporter as detected by scintillation counting with radiometry technology.Data from the assay component ERF_FR_IC_rCACNA1C_Diltiazem was analyzed at the assay endpoint, ERF_FR_IC_rCACNA1C_Diltiazem, in the positive analysis fitting direction relative to DMSO as the negative control and baseline of activity. Using a type of binding reporter, loss-of-signal activity can be used to understand changes in binding as they relate to gene CACNA1C. To generalize the intended target to other relatable targets, this assay endpoint is annotated to the ion channel intended target family, where the subfamily is voltage gated (Calcium).
Rat cells are incubated for 120 minutes at room temprature with [3H]diltiazem (15 nM) as substrate and Papaverine as control inhibitor. Test Sample Requirements: Minimum for 1) Screen: 60 ul of 10 mM stock -OR- 1 mg (pre-weighed) for 10 uM final testing. […]

| Structure (SMILES) | AC50 |
| --- | --- |
| O=C(/C=C/c1ccc(O)cc1)CC(=O)/C=C/c1ccc(O)cc1 | 3.46 µM (active) |
